Experimental data from PubChem BioAssay AID504339 (National Center for Advancing Translational Sciences (NCATS), 2011).
Values joined by “and” are separate entries in the source; they are usually repeats but may differ in a detail not shown here. Equal values may be shown once. About 17,000 (4.4%) of roughly 390,000 compounds were called active. Entries that show only a call come without a potency. Inconclusive results (about 8%) are left out. Calls come from the whole dose curve; as a rule, active = well fitted inhibition curve with a large enough effect; inconclusive = small, poorly fitted or top-dose-only effect; inactive = no such curve, though single readings can be large or run the other way. Many of the other results were omitted from the sample, so actives are more common in it than they were. Some structures have more than one record in an assay (separate samples or runs), and their calls can disagree.

Target: Lysine-specific demethylase 4A (Homo sapiens) (UniProt O75164)
Sequence (O75164 whole entry, looked up, the tested form may be a part): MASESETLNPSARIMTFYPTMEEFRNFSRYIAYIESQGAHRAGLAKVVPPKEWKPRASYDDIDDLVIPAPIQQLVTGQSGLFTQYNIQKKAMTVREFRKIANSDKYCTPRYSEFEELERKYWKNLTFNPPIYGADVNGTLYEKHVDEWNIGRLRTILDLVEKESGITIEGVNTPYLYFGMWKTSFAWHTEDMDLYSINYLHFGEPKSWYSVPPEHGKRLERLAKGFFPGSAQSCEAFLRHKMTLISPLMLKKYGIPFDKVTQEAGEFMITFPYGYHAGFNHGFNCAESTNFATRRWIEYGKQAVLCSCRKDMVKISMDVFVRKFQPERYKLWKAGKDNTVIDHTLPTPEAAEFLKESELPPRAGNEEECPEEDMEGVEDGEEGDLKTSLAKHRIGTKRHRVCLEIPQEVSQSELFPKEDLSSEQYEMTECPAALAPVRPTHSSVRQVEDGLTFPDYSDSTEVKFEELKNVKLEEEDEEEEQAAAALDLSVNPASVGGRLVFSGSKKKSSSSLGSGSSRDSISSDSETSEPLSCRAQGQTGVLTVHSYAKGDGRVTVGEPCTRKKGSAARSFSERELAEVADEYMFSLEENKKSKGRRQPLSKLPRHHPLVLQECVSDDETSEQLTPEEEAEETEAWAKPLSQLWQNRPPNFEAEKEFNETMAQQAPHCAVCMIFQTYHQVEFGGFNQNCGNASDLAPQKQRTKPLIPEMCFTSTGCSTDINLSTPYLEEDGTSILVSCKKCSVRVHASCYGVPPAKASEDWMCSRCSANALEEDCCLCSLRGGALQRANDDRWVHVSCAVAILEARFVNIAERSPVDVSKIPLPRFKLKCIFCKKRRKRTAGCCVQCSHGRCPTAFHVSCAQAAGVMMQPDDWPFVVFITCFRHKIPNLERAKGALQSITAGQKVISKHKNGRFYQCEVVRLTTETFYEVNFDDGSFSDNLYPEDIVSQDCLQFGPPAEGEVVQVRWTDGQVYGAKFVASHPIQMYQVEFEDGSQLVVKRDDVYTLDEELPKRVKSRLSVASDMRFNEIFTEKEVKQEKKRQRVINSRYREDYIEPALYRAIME
Experiment: qHTS Assay for Inhibitors of JMJD2A-Tudor Domain; note: nearly all actives have a fitted effect of over 50% in size
Conditions: AlphaScreen JMJD2A-Tudor / H3K4me3 peptide binding; series mostly up to 114 µM
Potency is the fitted concentration of half-maximal effect.

Compound	Potency	activity change, negative = inhibition
COc1ccc(C2C(C(C)=O)=C(O)C(=O)N2CCc2c[nH]c3ccccc23)cc1 (configuration not stated)	inactive	
CCCc1cc(-c2n[nH]c(=S)n2CC)c2ccccc2n1	79.4 µM (active)	
Cc1nc(SCC(=O)Nc2ccc(C(=O)O)cc2)n[nH]1	inactive	
Cn1c(=O)c(=O)n(C)c2cc(NC(=O)c3ccccc3Br)ccc21	inactive	
COc1cccc2c1C(=O)c1c(O)c3c(c(O)c1C2=O)CC(O)(C(C)=NNC(=O)c1ccc(Cl)c(Cl)c1)CC3OC1CC(N)C(O)C(C)O1 (configuration not stated)	50.1 µM (active)	
COc1cc(NS(=O)(=O)c2ccc3ccccc3c2)c2ncccc2c1	inactive	
Cc1cc2c(cc1C)C(c1cccc(OC(C)C)c1)CC(=O)N2 (configuration not stated)	inactive	
COc1cc(/C=N\NC(=O)C2C(=O)NCC2c2ccccc2)cc(OC)c1O (configuration not stated)	inactive	
COc1ccc(CNc2nc(-c3ccc(Cl)cc3)cc(C(F)(F)F)n2)cc1	inactive	
Cc1ccc(Cl)cc1N1CCN(C(=O)c2cccn3c(=O)c4cc(Cl)ccc4nc23)CC1	inactive	
Cc1ccc(OCCCCN2CCCCC2)c(Br)c1	0.794 µM (active)	
C/C(=N\NC(=O)Cc1ccc(Cl)cc1)c1ccccn1	56.2 µM (active)	
COc1ccc(-c2cc(-c3ccccc3)nc3c2COc2ccc(Cl)cc2-3)cc1	inactive	
CC1CCN(CC(O)COc2ccc(C(=O)c3ccccc3)cc2)CC1 (configuration not stated)	inactive	
Fc1ccc(Nc2nc(SCc3ccccc3Cl)nc3ccccc23)cc1	inactive	
C/C(=N/NC(=O)C1COc2ccccc2O1)c1ccco1 (configuration not stated)	inactive	
O=c1ccc2c(-c3ccccc3S(=O)(=O)O)c3ccc(O)c(O)c3oc-2c1O	0.708 µM (active)	
O=c1[nH]n2c(=O)c3c([nH]c2c1N=Nc1ccccc1)CCC3	50.1 µM (active)	
COc1ccc(C2Nc3ccccc3C(=O)N2Cc2ccc(Cl)cc2)cc1COc1ccc(NC(C)=O)cc1 (configuration not stated)	inactive	
Cc1cccc(N2CCN(Cc3c(C)n(C)n(-c4ccccc4)c3=O)CC2)c1C	inactive	
O=C(NNC(=O)c1ccc(Cl)nc1)c1ccc(Br)cc1	inactive	
O=C(O)c1cccnc1Sc1ncnc2sc3c(c12)CCC3	31.6 µM (active)	
COc1cccc(OCCn2c(-c3ccc(Br)cc3)nc3ccccc3c2=O)c1	inactive	
CCCn1c(=N)c(C(=O)NCc2ccccc2)cc2c(=O)n3cccc(C)c3nc21	inactive	
Cc1ccc(-c2cc(-c3coc4ccccc4c3=O)c3c(n2)-c2cc(Cl)ccc2OC3)cc1	inactive	

Compound	Potency	activity change, negative = inhibition
CCOC(=O)c1cc2c(=O)n3ccccc3nc2n(CC2CCCO2)c1=NC(=O)c1ccccc1Br (configuration not stated)	inactive	
CCOC(=O)c1[nH]c(C)c(CCC(=O)NCc2ccccc2C)c1C	inactive	
O=C1COc2ccc(S(=O)(=O)Nc3ccc(OC(F)(F)F)cc3)cc2N1	inactive	
COc1ccc(Nc2ncc(C(=O)Nc3cc(C)ccc3OC)c3ccccc23)cc1	inactive	
Cc1ccc(N2CCN(C(=O)CCc3c(C)nc4c(c3C)c(=O)n(C)c(=O)n4C)CC2)c(C)c1	inactive	
COc1cccc(CNC(=O)C(NS(=O)(=O)c2ccc3nc(C)sc3c2)C(C)C)c1 (configuration not stated)	inactive	
COc1ccc2c(c1)CCc1c(C(=O)Nc3cc(C)ccc3O)noc1-2	inactive	
CCOc1ccc(N2C(=O)/C(=C/c3ccc(C)o3)N(C)C2=S)cc1	35.5 µM (active)	
COc1cc(N2C(=O)CSC2=S)cc(OC)c1OC	inactive	
CCC(Sc1nnc(-c2ccc(OC)cc2)c(-c2ccc(OC)cc2)n1)C(=O)NC1CCCCC1 (configuration not stated)	inactive	
O=C(CC(c1cccs1)N1Cc2ccccc2C1=O)Nc1ccc(F)cc1F (configuration not stated)	inactive	
COc1ccc(-c2c(C)c3ccc(O)c(CN4CCN(C)CC4)c3oc2=O)cc1OC	inactive	
Cc1ccc(O)c(NC(=O)CCS(=O)(=O)c2nc(-c3ccc4c(c3)OCO4)cc(C(F)(F)F)n2)c1	inactive	
COc1ccc(N2CCN(C(=O)CNC(=O)c3ccc(Br)o3)CC2)cc1	inactive	
COc1ccc(-c2ccc(=O)n(CC(=O)Nc3ccc(Br)cc3F)n2)cc1	inactive	
CCCS(=O)(=O)C(=C1Nc2ccccc2N1)S(=O)(=O)CCC	inactive	
CN(C)c1ccc(Nc2c3c4c(cccc4n(C)c2=O)C(=O)c2ccccc2-3)cc1	3.55 µM (active)	
O=C(NCCCN1CCOCC1)c1cc(-c2ccccc2F)no1	inactive	
O=C1CC[C@@H]2CC3(C[C@@H]4CCN1[C@H]24)Nc1cc([N+](=O)[O-])ccc1NC3=NC1CCCCC1 (some centres not stated)	inactive	
COc1ccc(N(C(=O)c2cccnc2)S(=O)(=O)c2ccc(OC)c(OC)c2)cc1	inactive	
CCOC(=O)C1CCN(c2c(Nc3cc(C)cc(C)c3)c(=O)c2=O)CC1	inactive	
Cc1cc(C)cc(NC(=O)CSc2nc(=O)n(CCN3CCOCC3)c3c2CCC3)c1	inactive	
COc1ccc(N2C(=O)CC(Sc3n[nH]c(-c4ccc(C)cc4)n3)C2=O)cc1 (configuration not stated)	2 µM (active)	
CCn1c(=S)[nH]c2cc(S(=O)(=O)N3CCOCC3)ccc21	17.8 µM (active)	
O=c1cc(CO)oc(C(Nc2cccc(C(F)(F)F)c2)c2ccccn2)c1O (configuration not stated)	56.2 µM (active)	

Compound	Potency	activity change, negative = inhibition
CC(=O)c1cccc(NC(=O)C2COc3ccccc3O2)c1 (configuration not stated)	inactive	
CC1Cc2cc(S(=O)(=O)CCC(=O)Nc3ccc(F)c(Cl)c3)ccc2N1C(=O)C1CC1 (configuration not stated)	inactive	
S=C(NCCC1=CCCCC1)Nc1ccccc1	inactive	
CC(=O)Nn1cc2c(=O)n(C)c(=O)n(C)c2c1	inactive	
Cc1ccc(Cl)cc1N1CCN(S(=O)(=O)c2cc3[nH]c(=O)c(=O)[nH]c3cc2C)CC1	inactive	
COc1cc(N2CCCC2)c(OC)cc1/C=C(/C#N)c1cccc(Br)c1	17.8 µM (active)	
C[n+]1ccccc1C1CCCC/C1=N\Nc1ccc([N+](=O)[O-])cc1[N+](=O)[O-] (configuration not stated)	inactive	
COc1ccc(/C=C/C(=O)NC(=S)N2CCCC(C(N)=O)C2)cc1 (configuration not stated)	inactive	
NS(=O)(=O)c1ccc(NC(=O)CSc2nnc3c(n2)[nH]c2ccccc23)cc1	inactive	
Cc1ccc2nc(COc3cccc(NC(=O)c4cccc(Cl)c4)c3)cc(=O)n2c1	inactive	
Cc1cc(C)cc(-n2ccnc2SCC(=O)Nc2nc3ccccc3s2)c1	inactive	
COc1ccc(C2C(C#N)=C(N)Oc3n[nH]c(C)c32)cc1CN1CCN(c2ccc(F)cc2)CC1 (configuration not stated)	44.7 µM (active)	
Cc1cccc(Nc2nc(C)nc(N)c2S(=O)(=O)c2ccccc2)c1	inactive	
O=C(NCc1ccccc1)C(=O)NCC(c1ccco1)S(=O)(=O)c1ccc(Cl)cc1 (configuration not stated)	inactive	
CCCCN1C(=O)C(C)=C(C)C1OCCc1ccc(OC)c(OC)c1 (configuration not stated)	inactive	
Cc1ccc(S(=O)(=O)NCC(=O)N2CCN(c3ccccn3)CC2)cc1	inactive	
CCOc1ccc(CN2CCN(CCCc3ccccc3)C(CCO)C2)cc1 (configuration not stated)	inactive	
CCCCOc1ccc(C(=O)Nc2cccc(-c3nc4ccccc4o3)c2C)cc1	inactive	
Cc1nn(CC(=O)NCCc2ccccc2)c(=O)c2c1sc1ccccc12	inactive	
CCOC(=O)c1ccc(CSc2nnc3cc(C)c4ccccc4n23)cc1	inactive	
COC(=O)c1ccc(/C=N/NC(=O)C(=O)N2CCCCCC2)cc1	inactive	
COc1ccc(C2C(=O)N(C3CCCCCC3)CC(=O)N2CCc2ccc(Cl)cc2)cc1OC (configuration not stated)	inactive	
O=C(Nc1cc(C(F)(F)F)ccc1Cl)c1ccc2c(c1)CCN2S(=O)(=O)c1ccccc1	inactive	
Cc1ccc2cccc(O)c2[n+]1[O-]	10 µM (active)	
CO/N=C(\C(=O)N[C@@H]1C(=O)N2C(C(=O)O)=C(COC(C)=O)CS[C@H]12)c1csc(N)n1 (stereo in doubt)	inactive and 79.4 µM (active) and 56.2 µM (active)	

Compound	Potency	activity change, negative = inhibition
CCOC(=O)c1ccc(NC(=O)c2ncn(-c3ccccc3)n2)cc1	inactive	
Cc1cc(C(=O)NNC(=S)NC(C)c2ccccc2)cs1 (configuration not stated)	inactive	
O=C(C1CCN(C2CCN(Cc3cccc4c3OCO4)CC2)CC1)N1CCOCC1	inactive	
Cc1ccc(C2C=C(c3ccc(Cl)cc3)Nc3nc(NC(=O)CCC(=O)O)nn32)cc1 (configuration not stated)	79.4 µM (active)	
Cc1ccc(CN2CCC(CNC(=O)c3cnn(-c4ccccc4Cl)c3C3CCN(C(=O)OC(C)(C)C)CC3)CC2)cc1	inactive	
O=C(Nc1cc(C(F)(F)F)ccc1Cl)c1nc2ccccc2nc1N1CCCCC1	inactive	
CCOc1ccccc1/C=c1\sc2nc(-c3ccco3)nn2c1=O	56.2 µM (active)	
CCn1c2ccccc2c2nnc(N3CCN(c4cc(C)ccc4C)CC3)nc21	inactive	
CC(C)CC(=O)NC(=S)NNC(=O)c1cccc([N+](=O)[O-])c1	inactive	
COc1ccc(-c2cc(C(=O)N3CCN(Cc4ccc5c(c4)OCO5)CC3)on2)cc1OC	20 µM (active)	
CCOC(=O)C1CCCN(C(=O)c2ccc(-n3ccc4ccccc43)s2)C1 (configuration not stated)	inactive	
Cc1[nH]c(N)nc(=S)c1CCCNc1ccccc1	50.1 µM (active)	
CC(=O)NC1CCN(CC(=O)Nc2nccs2)CC1	31.6 µM (active)	
O=C(C1=C(O)C(=O)N(Cc2ccccc2)C1c1cccnc1)c1ccco1 (configuration not stated)	inactive	
CCOc1ccc2nc(N3CCC(C(=O)Nc4cc(C)ccc4C)CC3)sc2c1	inactive	
Cc1ccccc1OCC(=O)Nc1nnc(S(=O)(=O)N2CCCC2)s1	inactive	
CCOC(=O)c1cccc(NS(=O)(=O)c2cn(C)c(C)n2)c1	inactive	
O=C(O)c1ccc(-n2nc(-c3ccccc3)c3ccccc3c2=O)cc1	inactive	
COC(CCN(C)C)(c1ccccc1)c1ccccc1	inactive	
CCCOc1ccc(C2C(C(=O)c3ccc(C)o3)=C(O)C(=O)N2CCCn2ccnc2)cc1 (configuration not stated)		-17.6% [at 11.4 µM] (inactive)
Cc1cc(Br)ccc1NC(=O)Cn1cnc2sc(C)c(S(=O)(=O)N3CCN(C)CC3)c2c1=O	inactive	
COc1ccc(Nc2ccc3ccccc3c2)cc1	56.2 µM (active)	
